Test results as given in PubChem BioAssay (EPA / NIEHS).
Where “and” joins values, the source holds several entries; their conditions need not be identical. Identical values can stand only once. Results filed as inconclusive are left out. Some structures have more than one record in an assay (separate samples or runs), and their calls can disagree. Calls of active or inactive are those of the source. The calls were made as follows, unless noted: active = hit-call score of the fitted dose curve at least 0.9, where 1 is the maximum; inactive = score below 0.9.

Assays:
[1] = Tanguay_ZF_120hpf_DP24: Oregon State University Tanguay Lab 24 Hour Post-fertilization zebrafish Assay for Delayed Development (AID 2284390)
Outline: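 Dechorionated 5D wild-type zebrafish embryos exposed statically from 6 hpf, one per well, 0.64% DMSO final, 28 C, sealed and dark. Developmental progression scored at 24 hpf by brightfield as binary present/absent; dead embryos excluded.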

[2] = Tanguay_ZF_120hpf_CRAN: Oregon State University Tanguay Lab 120 Hour Post-fertilization zebrafish Assay for Craniofacial Malformation (AID 2284397)
Outline: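 Dechorionated Tropical 5D wild-type zebrafish embryos, one per well, were statically exposed from 6 to 120 hpf at 28C in 0.64% DMSO, with 5uM trimethyltin chloride as positive control. Craniofacial malformation was scored present/absent by brightfield microscopy, relative to DMSO.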

[3] = Tanguay_ZF_120hpf_AXIS: Oregon State University Tanguay Lab 120 Hour Post-fertilization zebrafish Assay for Axial Malformation (AID 2284398)
Outline: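 Dechorionated 5D wild-type zebrafish embryos exposed statically, one per well, from 6 to 120 hpf at 28C, 0.64% DMSO. Axial malformation scored as present/absent by brightfield microscopy at 120 hpf; dead embryos not scored.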

[4] = Tanguay_ZF_120hpf_MORT: Oregon State University Tanguay Lab 120 Hour Post-fertilization zebrafish Assay for Mortality (AID 2284399)
Outline: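 Dechorionated wild-type Tropical 5D zebrafish embryos, one per well from 6 hpf, static exposure to 120 hpf at 28C in sealed dark plates, 0.64% DMSO final. Mortality scored as binary by brightfield at 24 and 120 hpf.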

[5] = Tanguay_ZF_120hpf_EDEM: Oregon State University Tanguay Lab 120 Hour Post-fertilization zebrafish Assay for Edema Malformation (AID 2284400)
Outline: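 Dechorionated Tropical 5D wild-type embryos, one per well, statically exposed from 6 to 120 hpf at 28C in 0.64% DMSO. Edema scored present/absent by brightfield microscopy at 120 hpf; dead embryos not scored; fit versus DMSO.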

[6] = Tanguay_ZF_120hpf_MUSC: Oregon State University Tanguay Lab 120 Hour Post-fertilization zebrafish Assay for Muscle Malformation (AID 2284401)
Outline: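 Dechorionated Tropical 5D wild-type zebrafish embryos exposed statically from 6 to 120 hpf at 28C, one per well, in 0.64% DMSO. Muscle malformation scored present/absent by brightfield microscopy at 120 hpf, fitted against DMSO.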

[7] = Tanguay_ZF_120hpf_BRN: Oregon State University Tanguay Lab 120 Hour Post-fertilization zebrafish Assay for Brain Region Malformation (AID 2284402)
Outline: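 Dechorionated wild-type Tropical 5D zebrafish embryos exposed statically from 6 to 120 hpf at 28C, one per well, 0.64% DMSO final. Brain malformation scored at 120 hpf by brightfield as present/absent; dead embryos not scored.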

[8] = Tanguay_ZF_120hpf_TCHR: Oregon State University Tanguay Lab 120 Hour Post-fertilization zebrafish Assay for Touch Responsive (AID 2284403)
Outline: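 Dechorionated Tropical 5D wild-type zebrafish embryos, one per well from 6 hpf, were statically exposed to 120 hpf at 28 °C (0.64% DMSO). Touch response was scored present/absent at 120 hpf and not scored in dead larvae.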

[9] = Tanguay_ZF_120hpf_ANY: Oregon State University Tanguay Lab 120 Hour Post-fertilization zebrafish Assay for Any Mortality and Malformation (AID 2284404)
Outline: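 Dechorionated Tropical 5D wild-type embryos, one per well from 6 hpf, static exposure in sealed, dark plates at 28C until 120 hpf, 0.64% DMSO final. Brightfield scoring of mortality and malformations as binary presence/absence, pooling 13 morphology endpoints.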

[10] = CCTE_Padilla_ZF_Score.Craniofacial: CCTE's 144 Hour Post-fertilization zebrafish Assay Score for Craniofacial Malformation, Padilla Lab (AID 2284405)
Outline: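 Wild-type zebrafish embryos (with chorions), one per well in 10% Hanks', were dosed at 6–8 hpf in sealed plates and kept at 26C. They were rinsed at 5 dpf. At 6 dpf two blinded assessors scored craniofacial malformations by brightfield stereomicroscopy.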

[11] = CCTE_Padilla_ZF_Score.Edema: CCTE's 144 Hour Post-fertilization zebrafish Assay Score for Edema Malformation, Padilla Lab (AID 2284406)
Outline: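 Wild-type zebrafish embryos, one per well in Hanks' solution, dosed at 6-8 hpf, sealed and reared at 26C on a 14:10 h cycle; rinsed on 5 dpf. At 6 dpf, blinded assessors scored edema by stereomicroscopy.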

[12] = CCTE_Padilla_ZF_Score.Spine: CCTE's 144 Hour Post-fertilization zebrafish Assay Score for Spine Malformation, Padilla Lab (AID 2284407)
Outline: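 Wild-type zebrafish embryos, one per well in Hanks' solution, dosed at 6–8 hpf in sealed plates at 26C, 14:10 h light:dark; rinsed at 5 dpf. Two blinded assessors scored spinal defects by stereomicroscopy at 6 dpf; fitted versus DMSO.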

[13] = CCTE_Padilla_ZF_Score.Swim_bladder: CCTE's 144 Hour Post-fertilization zebrafish Assay Score for Swim Bladder Malformation, Padilla Lab (AID 2284408)
Outline: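 Wild-type zebrafish embryos, one per well in 10% Hanks', dosed at 6–8 hpf, sealed, reared at 26C and rinsed at 5 dpf. Blinded assessors scored uninflated swim bladder by stereomicroscopy at 6 dpf, relative to DMSO.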

[14] = CCTE_Padilla_ZF_Score.Position: CCTE's 144 Hour Post-fertilization zebrafish Assay Score for Position, Padilla Lab (AID 2284409)
Outline: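 Wild-type zebrafish embryos (with chorions) exposed singly from 6–8 hpf in sealed wells of Hanks' solution at 26C, rinsed at 5 dpf. At 6 dpf, blinded assessors scored abnormal water-column position by brightfield stereomicroscopy, relative to DMSO.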

[15] = CCTE_Padilla_ZF_Score.Living: CCTE's 144 Hour Post-fertilization zebrafish Assay Score for Viability, Padilla Lab (AID 2284410);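 also: larval death at 6 dpf judged by absent heartbeat or coagulation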
Outline: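 Wild-type zebrafish embryos were exposed singly from 6–8 hpf in sealed wells of Hanks' solution at 26C, then rinsed at 5 dpf. At 6 dpf, blinded assessors scored mortality (no heartbeat or coagulation) by stereomicroscopy, fitted against DMSO.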

[16] = CCTE_Padilla_ZF_Score.General: CCTE's 144 Hour Post-fertilization zebrafish Assay Score for General Malformation, Padilla Lab (AID 2284411)
Outline: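 Wild-type zebrafish embryos were plated singly at 6-8 hpf in 10% Hanks' and exposed in sealed wells at 26C until rinsed on 5 dpf. At 6 dpf two blinded assessors scored mortality, hatching and malformations by stereomicroscopy; gain-of-signal versus DMSO.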

[17] = CCTE_Padilla_ZF_Score.Tail: CCTE's 144 Hour Post-fertilization zebrafish Assay Score for Tail Malformation, Padilla Lab (AID 2284414)
Outline: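 Wild-type zebrafish embryos, one per well in 200 uL 10% Hanks', dosed at 6-8 hpf, sealed, and kept at 26 C on a 14:10 h light cycle. Chemical was rinsed out at 5 dpf. Blinded brightfield scoring of tail defects followed at 6 dpf.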

[18] = CCTE_Padilla_ZF_Score.Blood_pooling: CCTE's 144 Hour Post-fertilization zebrafish Assay Score for Blood Pooling, Padilla Lab (AID 2284415)
Outline: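 Wild-type outbred zebrafish embryos, one per well in 10% Hanks', exposed from 6–8 hpf in sealed plates at 26C on 14:10 h light:dark, rinsed at 5 dpf. Blinded stereomicroscope scoring of blood pooling at 6 dpf; gain-of-signal versus DMSO.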

[19] = test system: SRY-box transcription factor 17 (SOX17) Protein Expression, Deisenroth Lab, SOX17 (gene 64321); experiment: CCTE_Deisenroth_DEVTOX-GLR_Endo_SOX17: CCTE's DevTox GLR-Endo Assay Evaluation of SRY-box transcription factor 17 (SOX17) Protein Expression, Deisenroth Lab (AID 2284413)
Outline: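 RUES2-GLR human pluripotent cells were differentiated toward endoderm for 48 h and received two compound doses 24 h apart (1 nM - 200 uM, 10 points). High-content imaging of fixed cells gave the percent SOX17+ cells per cell count, expressed as percent change versus 0.2% DMSO.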

[20] = test system: SRY-box transcription factor 2 (SOX2) Protein Expression, Deisenroth Lab, SOX2 (gene 6657); experiment: CCTE_Deisenroth_DEVTOX-GLR_Endo_SOX2: CCTE's DevTox GLR-Endo Assay Evaluation of SRY-box transcription factor 2 (SOX2) Protein Expression, Deisenroth Lab (AID 2284412; active = hit-call score of the fitted dose curve at least 0.9, where 1 is the maximum)
Outline: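 RUES2-GLR human pluripotent cells were seeded 24 h, then differentiated 48 h with two chemical exposures 24 h apart. Cells were fixed, nuclei stained and imaged by high-content microscopy. Endpoint is %SOX2+ cells over cell count, minus 0.2% DMSO control; 10-point series 1 nM–200 uM.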

Measured: AC50

O=S(=O)(O)C(F)(F)C(F)(F)C(F)(F)C(F)(F)F
not listed: [19] | [20]
inactive: all other assays above

O=C(O)C(F)(F)C(F)(F)C(F)(F)C(F)(F)C(F)(F)F
not listed: [19] | [20]
inactive: all other assays above

Oc1c(Cl)c(Cl)c(Cl)c(Cl)c1Cl
active: [16] 0.681 µM

CC1=C2C[C@H]3[C@@H](CC=C4C[C@@H](O)CC[C@@]43C)[C@@H]2CC[C@]12O[C@@H]1C[C@H](C)CN[C@H]1[C@H]2C
inactive: [19]

O=C(O)C(F)(F)C(F)(F)C(F)(F)C(F)(F)C(F)(F)C(F)(F)C(F)(F)C(F)(F)C(F)(F)F
active: [2] 19.5 µM | [9] 8.9 µM | [13] 11.5 µM | [15] 17.5 µM | [16] 11.5 µM
not listed: [19] | [20]
inactive: all other assays above

O=S(=O)(O)C(F)(F)C(F)(F)C(F)(F)C(F)(F)C(F)(F)C(F)(F)F
inactive: [1] | [2] | [3] | [4] | [5] | [6] | [7] | [8] | [10] | [11] | [12] | [13] | [14] | [15] | [16] | [17] | [18]
active: [2] 85.1 µM | [3] 84.8 µM | [5] 85.1 µM | [6] 84.8 µM | [7] 81.8 µM | [8] 84.8 µM | [9] 85.1 µM and 71.3 µM | [10] 81.3 µM | [11] 29.6 µM | [13] 38.9 µM | [14] 87.5 µM | [15] 88.7 µM | [16] 83.7 µM

C=CC(N)=O
inactive: [20] | [19]

O=C(O)C(F)(F)C(F)(F)C(F)(F)C(F)(F)C(F)(F)C(F)(F)C(F)(F)C(F)(F)F
active: [11] 30.6 µM | [13] 30 µM | [14] 88.1 µM | [15] 81.2 µM | [16] 31.2 µM
not listed: [19] | [20]
inactive: all other assays above

NS(=O)(=O)C(F)(F)C(F)(F)C(F)(F)C(F)(F)C(F)(F)C(F)(F)C(F)(F)C(F)(F)F
active: [1] 16.4 µM | [2] 3.27 µM | [4] 5.51 µM | [9] 2.59 µM | [11] 0.582 µM | [13] 0.321 µM | [15] 1.76 µM | [16] 0.453 µM
not listed: [19] | [20]
inactive: all other assays above
